From the supplement of paper PMC10338343
± gives the standard deviation.

Key:
[1] = system: MILI (PIWIL2) piRISC loaded with piRNA #1 (26 nt); assay: pre-steady-state target cleavage rate (min^-1); guide: piRNA #1 5'p-UGAGGUAGUAGGUUGUAUAGUAUCCA; higher = faster piRNA-guided slicing of the target; conditions: auxiliary factor: 500 nM mouse GTSF1
Summary of the method: (§1)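 A transcribed, DNA-blocked target RNA library (0.1 nM) and 1 nM active affinity-purified piRISC bearing one synthetic guide were incubated in HEPES–potassium acetate buffer at 33 °C for 0–8 or 0–960 min, either with or without 500 nM GTSF1 partner protein. Uncleaved targets were sequenced, normalised to depth and to weakly complementary targets, and pooled over three trials, with k3 capped at 0.0001 min^-1. The pre-steady-state cleavage rate was derived with a burst-and-steady-state fit.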

[2] = system: EfPiwi piRISC loaded with piRNA #1 (26 nt); assay: pre-steady-state target cleavage rate (min^-1); auxiliary factor: 500 nM Ephydatia muelleri Gtsf1; guide: piRNA #1 5'p-UGAGGUAGUAGGUUGUAUAGUAUCCA; MIWI and MILI are mouse PIWI proteins and EfPiwi is from a freshwater sponge; tags in brackets are library labels; higher = faster piRNA-guided slicing of the target
Summary of the method: as §1

Sequence	pre-steady-state target cleavage rate [1]	pre-steady-state target cleavage rate [2]
GGAGACGAUGACUAUACAACCUACUACCUCA	0.151 ± 0.02	0.11 ± 0.039
GGAGACCAUACUAUACAACCUACUACGCUCA	0.219 ± 0.028	0.00458 ± 0.0028
GGAGUGGCUACUAUACAACCUACUACCUCA	0.19 ± 0.012	0.0198 ± 0.0079
GGAGACCAUACUUAUACAACCUACUACCUCA	0.132 ± 0.016	0.0757 ± 0.028
GGAGACCAUACCAUACAACCUACUACCUCA	0.157 ± 0.027	0.107 ± 0.044
GGAGACCUAUCUAUACAACCUACUAUCUCA	0.0794 ± 0.013	0.00591 ± 0.004
GGAGUGGAAACUUUACAACCUACUACCUCA	0.179 ± 0.02	0.00583 ± 0.0037
GGAGUGGAUACAUAACAACCUACUACCUCA	0.113 ± 0.0099	0.00683 ± 0.0044
GGAGACGAUACUAUACAACCUACAACCUCA	0.142 ± 0.019	0.00407 ± 0.0013
GGAGACCUUACUAUGACAACCUACUACCUCA	0.179 ± 0.018	0.00456 ± 0.0042
GGAGAGGAUAGUAUACAACCUACUAGCUCA	0.00705 ± 0.0035	0.00348 ± 0.0023
GGAGUGGUAUCUAUACAACCUACUACCUCA	0.136 ± 0.0091	0.0613 ± 0.023
GGAGUGGAUACUAAACAACCUAGUACCUCA	0.0567 ± 0.011	0.00256 ± 0.0016
GGAGAGGAUACAAUACAACCUACUACGUCA	0.0443 ± 0.0068	0.00333 ± 0.0019
GGAGACGAGUACUAUACAACCUACUACCUCA	0.176 ± 0.014	0.0147 ± 0.0053
GGAGUGGAUACUAUACAACACUACUACCUCA	0.00621 ± 0.0026	0.00629 ± 0.003
GGAGACGAUACUAUACAACCUAGUACCUCA	0.0648 ± 0.014	0.00506 ± 0.0014
GGAGACGAUACUAUAAAACCUACUACCUCA	0.184 ± 0.013	0.00426 ± 0.0022
GGAGACCUUACUAUACAACCUACUACCUA	0.152 ± 0.018	0.0485 ± 0.018
GGAGUGGAUAGUAUACAACCUACUAGCUCA	0.00679 ± 0.003	0.00291 ± 0.0018

Sequence	pre-steady-state target cleavage rate [1]	pre-steady-state target cleavage rate [2]
GGAGACCAUUCUAUACAACCUACUACGUCA	0.0404 ± 0.0088	0.0027 ± 0.0025
GGAGUGGAUACUAUACAACCUACUACGAGA	0.0112 ± 0.004	0.00447 ± 0.0022
GGAGACGUUACUAUACAACCUACUACCUCA	0.186 ± 0.014	0.0209 ± 0.0092
GGAGACGAUACUAUACAAUCUACUACCUCA	0.131 ± 0.0093	0.00912 ± 0.0039
GGAGACGUAUCUAUACAACCUACUACCUCA	0.156 ± 0.015	0.00913 ± 0.0041
GGAGAGGAUACUAUACAACCUACUAGCACA	0.00642 ± 0.0042	0.00322 ± 0.0016
GGAGAGGAUAGUAUACAACCUACUACCACA	0.0774 ± 0.011	0.00287 ± 0.002
GGAGUGGAUACUAUACAACCUAGCUACCUCA	0.0643 ± 0.006	0.003 ± 0.0015
GGAGACCUAUGAUAACAACCUACUACGCUCA	0.00466 ± 0.0023	< 0.0001
GGAGAGGAUACUAUACCACCUACUACCUCA	0.212 ± 0.019	0.00648 ± 0.003
GGAGACCUAUGUAUUACAACCUACUACCUCA	0.0187 ± 0.0046	0.0036 ± 0.0033
GGAGACCUAACUAUCACAACCUACUACCUCA	0.085 ± 0.025	0.00495 ± 0.0033
GGAGACCUUACUGUACAACCUACUACCUCA	0.163 ± 0.029	0.0146 ± 0.0073
GGAGACGAUACUAUACAACGUACUACCUGA	0.0157 ± 0.0045	0.0041 ± 0.0012
GGAGUGGUUACUAUACAACCUACUACGUCA	0.0604 ± 0.011	0.00307 ± 0.0016
GGAGUGGAUACUAGACAACCUACUACCUCA	0.193 ± 0.011	0.226 ± 0.081
GGAGUGCAUACUAUACAACCUUCUACCUCA	0.00996 ± 0.002	0.00467 ± 0.0029
GGAGACCUUAUCUAUACAACCUACUACCUCA	0.115 ± 0.014	0.0368 ± 0.017
GGAGACGAUACUAUACAACGUUCUACCUCA	0.00469 ± 0.0024	0.00329 ± 0.0013
GGAGACGAUACGAUACAACCUACUACCUCA	0.193 ± 0.018	0.049 ± 0.019

Sequence	pre-steady-state target cleavage rate [1]	pre-steady-state target cleavage rate [2]
GGAGUGGAUCCUAUACAACCUACUACCUCA	0.156 ± 0.027	0.111 ± 0.058
GGAGACCAUAGCUAUACAACCUACUACCUCA	0.121 ± 0.014	0.0108 ± 0.0051
GGAGAGGAUACUAAACAACCUACUUCCUCA	0.0102 ± 0.0039	0.00239 ± 0.0016
GGAGACCUUAGUAUACAACCUACUACCUGA	0.0569 ± 0.0097	0.00359 ± 0.0036
GGAGAGGAUACUAUCCAACCUACUACCUCA	0.232 ± 0.015	0.00889 ± 0.004
GGAGACGAUUGAAUACAACCUACUACCUCA	0.00898 ± 0.0022	0.00528 ± 0.0043
GGAGACCAUACUAUACAACCUACUACCCA	0.0934 ± 0.019	0.00453 ± 0.0028
GGAGUGGAUACUAUACAACGCUACUACCUCA	0.0044 ± 0.0029	0.00636 ± 0.003
GGAGACCUAUGAACACAACCUACUACCUCA	0.0162 ± 0.0041	0.00896 ± 0.0044
GGAGUGGAUACUAUACUACCUACUAGCUCA	0.0877 ± 0.012	0.0027 ± 0.0021
GGAGUGGAUACUAUACAUCCUACUACCACA	0.108 ± 0.014	0.00415 ± 0.0017
GGAGACGAUACUAUACAACCAACUACCUGA	0.00533 ± 0.0024	0.00427 ± 0.0022
GGAGUGGAUACUAUACAACCUACUAACCUCA	0.133 ± 0.014	0.00634 ± 0.0027
GGAGACGAUACUAUACAACCUCUACCUCA	0.0213 ± 0.0044	0.00608 ± 0.0025
GGAGACCUAACUAUGCAACCUACUACCUCA	0.12 ± 0.013	0.00447 ± 0.0039
GGAGACCAUACUAUACAACCUACUAGCUGA	0.0115 ± 0.0056	0.00669 ± 0.0037
GGAGACCAUACUAUACAACCUACUAGCACA	0.0527 ± 0.018	0.00447 ± 0.0023
GGAGACCUUACAAUACAACCUACUACCUCA	0.146 ± 0.019	0.0117 ± 0.0048
GGAGACCUAACUAUACAAGCUACUACCUCA	0.206 ± 0.02	0.00482 ± 0.0028
GGAGAGGAUACUAUACAACCUAAUACCUCA	0.0575 ± 0.01	0.00595 ± 0.0025
